Screening data deposited in PubChem by National Center for Advancing Translational Sciences (NCATS).
Cycloheximide cs = Cycloheximide Counterscreen for Small Molecule Inhibitors of Shiga Toxin; cell reporter, cycloheximide protein synthesis inhibition counterscreen; max response, %; 300,000 compounds, 12% hits; AID 2314, 2010; in the data active = max response mostly above about 13%, no sharp cut-off; inactive = mostly below about 14%; also: read at 38.3 µM for the half of the compounds with a filed dose; 0% is about no effect
LmPK inhibitor = qHTS Assay for Inhibitors of Leishmania Mexicana Pyruvate Kinase (LmPK) | 290,000 compounds, 0.37% hits | AID 1721, 2009 | Potency, µM (series often up to 57.5 µM), for the others: at the top dose activity change, negative = inhibition, usual class: inhibitors | Q27686 | purified LmPK, Kinase-Glo ATP luminescence, 1 h; also: potency is read from the fitted curve at half-maximal effect; % is scaled to controls: 0 for no effect and ±100 for the full control effect
Target sequence (Q27686 whole entry, looked up): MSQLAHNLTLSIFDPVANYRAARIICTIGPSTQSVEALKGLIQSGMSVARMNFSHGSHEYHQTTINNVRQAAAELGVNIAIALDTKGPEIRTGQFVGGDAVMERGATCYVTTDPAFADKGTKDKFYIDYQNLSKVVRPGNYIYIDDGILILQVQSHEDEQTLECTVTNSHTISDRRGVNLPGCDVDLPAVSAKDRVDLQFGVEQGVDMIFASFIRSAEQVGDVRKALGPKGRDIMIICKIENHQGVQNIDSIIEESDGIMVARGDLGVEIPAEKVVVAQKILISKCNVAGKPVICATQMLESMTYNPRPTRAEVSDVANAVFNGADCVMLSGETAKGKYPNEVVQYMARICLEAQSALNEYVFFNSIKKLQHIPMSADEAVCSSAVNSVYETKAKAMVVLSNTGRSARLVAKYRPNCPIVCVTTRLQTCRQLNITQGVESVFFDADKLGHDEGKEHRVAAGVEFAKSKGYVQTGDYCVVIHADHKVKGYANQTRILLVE
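ATP generated from ADP (0.1 mM) and PEP (0.5 mM) by 0.1 nM LmPK over 1 h at room temperature (pH 7.2 imidazole buffer) was detected by coupled luciferase luminescence. Values were normalized to uninhibited and no-enzyme wells.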
Shiga toxin inh = A qHTS for Small Molecule Inhibitors of Shiga Toxin | Vero cells, Shiga toxin protein synthesis inhibition reporter | inhibition, % at 38.7 µM | 290,000 compounds, 9.2% hits | AID 2315, 2010; in the data active = inhibition mostly above about 28%, no sharp cut-off; inactive = mostly below about 43%; also: 0% is about no effect
Pf growth 96h = Primary qHTS for delayed death inhibitors of the malarial parasite plastid, 96 hour incubation; Potency, µM (top dose mostly 28.7 µM), for inactives: at the top dose activity change, negative = inhibition, actives largely listed as inhibitors; 320,000 compounds, 6.9% hits; P. falciparum luciferase reporter growth, 96 h; also: potency is read from the fitted curve at half-maximal effect; % is scaled to controls: 0 for no effect and ±100 for the full control effect
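Infected RBCs, 2% Hct / 0.05% parasitemia final; luciferase-reporter P. falciparum; cpd 96 h, 37 C, 5% CO2; luciferase detection reagent; luminescence.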
Pf growth 48h = Primary qHTS for delayed death inhibitors of the malarial parasite plastid, 48 hour incubation. P. falciparum luciferase growth in erythrocytes, 48 h. Potency, µM (top dose mostly 28.7 µM), for inactives: top-dose activity change, negative = inhibition, most hits filed as inhibitors. 310,000 compounds, 5.9% hits; also: potency is read from the fitted curve at half-maximal effect; % is scaled to controls: 0 for no effect and ±100 for the full control effect
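A one-generation exposure of luciferase-tagged malaria parasites in RPMI 1640/Albumax erythrocyte culture, 37 C and 5% CO2. Inhibition is inferred from decreased luminescence after adding detection reagent.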
* hit, by the source's call; u = inconclusive; x = not tested or not shown; + = active, no number; [ ] = another dose, or the depositor's remark. Sampled rows, rich in hits. Any-hit rate of the full collection: about 22%. Unless noted, calls follow the shape of the dose curve; as a rule, active = well fitted inhibition curve with a large enough effect; inconclusive = small, poorly fitted or top-dose-only effect, or another doubt; inactive = no such curve, though single readings can be large or run the other way.

SMILES	Cycloheximide cs	LmPK inhibitor	Shiga toxin inh	Pf growth 96h	Pf growth 48h
C[C@@H]1C(SC2Cn3cnc[n+]3C2)=C(C(=O)[O-])N2C(=O)[C@H]([C@@H](C)O)[C@@H]12 (some centres undefined)	x	x	x	4%	-12%
O=C(NC(=S)Nc1ccccc1Cl)c1csnn1	38*	0%	42*	57%	48%
O=C(NCC(=O)N1CCCCCC1)c1ccc(Br)cc1	34*	-4%	47*	45%	30%
O=C(N/C(=C\c1ccc([N+](=O)[O-])cc1)C(=O)N1CCCCC1)c1ccccc1Br	-4	-2%	-9	u	-11%
COc1ccc(/C=C2\SC(=O)N(CCNC(=O)CN3C(=O)NC4(CCCC4)C3=O)C2=O)cc1	x	x	x	3%	30%
COc1ccc(-n2cnc3sc(-c4ccccc4)cc3c2=O)cc1	43*	4%	43	-7%	165%
O=C1C(=O)N(CCN2CCOCC2)C(c2ccccc2F)/C1=C(\O)c1ccc(S(=O)(=O)N2CCOCC2)cc1 (centres undefined)	-3	-9%	20	-27%	27%
Cc1ccc(/C=C/C(=O)c2nc3ccccc3[nH]2)cc1	45*	-19%	68*	u	4%
Cc1ccc(OCc2nc(-c3ccccc3)no2)c(C)c1	36*	-8%	98*	62%	213%
Cc1ccc2c(c1)[C@H]1[C@H](CO2)[C@H](c2ccccc2)[C@]2(C)C(=O)NCC(=O)N12	x	x	x	18%	8%
C/C(=N\Nc1cc(C)nc(NCc2ccccc2)n1)c1cccc([N+](=O)[O-])c1	1	-1%	23	u	u
O=[N+]([O-])c1ccc(N2CCN(C(=S)Nc3ccccc3)CC2)cc1	-2	-8%	-11	-15%	2.1µM*
CC(C)N1CCN(C(=O)c2ccc(OC3CCN(CCc4ccccc4)CC3)cc2)CC1	13	1%	29	-22%	u
COC(=O)c1cnc(SCC(=O)c2ccccc2)n1C	43*	u	100*	346%	154%
COCCCN1C(=O)C(=O)/C(=C(/O)c2ccc(S(=O)(=O)N3CCOCC3)cc2)C1c1cccc(Cl)c1 (centres undefined)	-3	-1%	-6	-2%	9%
CN(C)CCCNS(=O)(=O)c1ccc(N2CCC(c3ccc(Cl)cc3)=N2)cc1	2	0%	15	x	9.3µM*
COc1cccc(CN2CC(C(=O)NCCc3ccc(C)s3)CCC2=O)c1 (centres undefined)	-2	-10%	-27	-17%	6%
CN(C)C=Nc1ncc2c([nH]c3ccccc32)c1C#N	50*	-3%	36	u	u
Oc1c(C=Nc2cccc3cccnc23)sc2ccccc12	31	u	82	x	u
CC(=O)n1cc([C@@H]2C=C(C(=O)NCc3ccccc3)O[C@H](OCCCCO)C2)c2ccccc21	0	-1%	37	u	u
CCCC1=NN(c2ccc([N+](=O)[O-])cc2)C(=O)/C1=C\N(C)C	11*	-9%	24	17%	28%
CCOc1ccc(Nc2ncnc3c2cnn3C)cc1	16*	0%	20	-8%	19%
CCCOc1ccc(C(=O)Nc2ccc(N(C)C)cc2)cc1	47*	2%	141*	x	186%
CCc1nnc(NC(=O)Nc2ccccc2OC)s1	35*	1%	91*	x	51%
CC(C)C1Cc2c(sc3ncnc(NN)c23)CO1 (centres undefined)	-5	-3%	2	u	u
SMILES	Cycloheximide cs	LmPK inhibitor	Shiga toxin inh	Pf growth 96h	Pf growth 48h
COc1ccc(OCC(=O)Nc2cccc3ncccc23)cc1	-3	1%	-4	180%	-11%
O=C(c1cc(C2CC2)nn1-c1ccccc1)N1CCN(c2ccccn2)CC1	x	x	x	u	-97%
COCCn1cc(C(=O)NCCN(C)C)c2c3ccccc3n(C)c2c1=O	-1	-3%	12	44%	5%
Cc1ccc(S(=O)(=O)Nc2ccc3nc(-c4cccn4C)[nH]c3c2)cc1	24*	2%	37*	x	u
O=C(COc1ccc(Cl)cc1Cl)Nc1ccc(CN2CCOCC2)cc1	-1	-6%	-2	2%	-5%
O=C(CN1CCN(Cc2ccccc2)CC1)Nc1cccc(Cl)c1	1	-3%	-5	1%	3%
CC(=O)Nc1ccc(Sc2ncccc2C(=O)Nc2ccc(OC(F)(F)F)cc2)cn1	-1	6%	-4	u	13µM*
C/C=C\C(=O)Nc1cccc(C2=NOC3(C2)C[C@H](C(N)=O)N(C(=O)Cc2ccc([N+](=O)[O-])cc2)C3)c1 (some centres undefined)	1	1%	-8	12µM*	u
COc1cc(OC)c(-c2c3cc(O)c(=O)cc-3oc3cc(O)c(O)cc23)cc1OC	-4	-18%	-13	3.7µM*	2.3µM*
CCN1CCN(CC(=O)N2N=C(c3cccs3)CC2c2ccc(OC)cc2)C(=O)C1=O (centres undefined)	4	0%	16	-28%	-25%
COC(=O)c1cc(NC(=O)c2ccccc2)c(=O)oc1C	13	0%	22	44%	0%
Cc1ccc(C)c(N=Nc2nc3ccccc3n2C)c1	47*	u	76*	0.47µM*	0.52µM*
COc1ccc(NC(=O)CCN2C(=O)NC3(CCCC3)C2=O)cc1Cl	x	x	x	-9%	3%
C/C(CCc1ccc2c(c1)OCO2)=N\NC(=O)c1ccccc1Br	9	-1%	44	15%	12%
CCN(CC)c1ccc(C=Nc2ccc(OC)c(S(=O)(=O)N3CCOCC3)c2)c(O)c1	x	x	x	-25%	11%
COc1ccccc1-c1nnc(Sc2nc([N+](=O)[O-])nn2C)o1	1	-17%	-7	1.9µM*	x
C=CCN(CC=C)c1nc2ccccc2nc1C(C#N)C(=O)OC(C)C (centres undefined)	-2	1%	12	u	10µM*
Cc1ccc(NC(=O)CSc2nnc(C3CC3)n2C)cc1S(=O)(=O)N1CCCCC1	x	x	x	u	13µM*
O=S(=O)(O)c1cc(O)c2c(O)c(N=Nc3cc(Cl)ccc3O)c(S(=O)(=O)O)cc2c1	-3	-2%	-1	2%	-6%
CCCCCCCC(=O)N/N=C/c1ccc([N+](=O)[O-])o1	1	0%	2	u	u
CCc1ccc(N2CC(C(=O)Nc3nc4ccc(S(C)(=O)=O)cc4s3)CC2=O)cc1 (centres undefined)	17*	7%	67*	u	17%
COC(=O)N/N=C/c1cc(C)n(-c2ccccc2)c1C	24*	-5%	+	-5%	15%
COc1ccc(CNC(=O)c2cc(C3CC3)nc3c2cnn3C(C)C)cc1	x	x	x	15µM*	13µM*
